# Results published in PubChem BioAssay AID2061318 (National Center for Advancing Translational Sciences (NCATS), 2025).
# Inconclusive results are not listed. Calls of active or inactive are those of the source. Calls follow the shape of the dose curve; as a rule, active = well fitted inhibition curve with a large enough effect; inconclusive = small, poorly fitted or top-dose-only effect; inactive = flat fitted curve, though single readings scatter.
# Assay: Identification of antibody-drug conjugate (ADC) payloads which are substrates of ATP-binding cassette drug efflux transporters: ABCB1-HEK293-MDR-19 cell line
# Conditions: HEK293 ABCB1 (MDR-19) viability, CellTiter-Glo, 48 h
# Source text: Antibody-drug conjugates (ADCs) feature an antibody recognizing a specific protein joined to a potent toxic payload. Numerous antibody-drug conjugates have received FDA approval; however, clinical resistance arises. Resistance mechanisms include decreased expression or mutation of the antibody target, impaired payload release, or increased expression of ATP-binding cassette (ABC) efflux transporters associated with multidrug resistance. We therefore sought to characterize the interaction of ABC multidrug transporters with ADC payloads. We performed a high-throughput screen with 27 common ADC payloads using cells lines expressing ABC transporters P-glycoprotein (P-gp, encoded by ABCB1) or ABCG2 (encoded by ABCG2). Confirmatory assays were also performed using cells transfected to express P-gp, ABCG2, or MRP1 (encoded by ABCC1). Several commonly used ADC payloads were substrates of P-gp, including calicheamicin gamma1, monomethyl auristatin E, DM1, and DM4. All the pyrrolobenzodiazepines tested - SJG136, SGD-1882, SG2057, and SG3199 - were substrates of P-gp, ABCG2, and MRP1. […] These findings highlight the risk of transporter-mediated resistance with certain ADC payloads and underscore the importance of selecting payloads that evade ABC transporter recognition in future ADC development.
# HEK-293 cells were transfected with empty vector (pcDNA) or vector containing the human ABCB1 (MDR-19), ABCG2 (R-5), or ABCC1 gene (MRP1) and were maintained in EMEM with 2 mg/mL G418 added to maintain transporter expression. The HeLa derivative KB-3-1 and the P-gp overexpressing KB-8-5-11 subline were maintained in DMEM; KB-8-5-11 additionally received 100 ng/mL colchicine. H460 parental cells were obtained from the Division of Cancer Treatment and Diagnosis Tumor Repository, National Cancer Institute at Frederick, MD and were cultured in RPMI. The ABCG2 expressing subline H460 MX20 was generated by selecting H460 cells in 20 nM mitoxantrone. Media in all cases was supplemented with 10% FBS and 1% penicillin-streptomycin. We explored 27 common ADC payloads, in two orthogonal, paired cell line sets-a drug selected and transfected set for each transporter--to identify substrates of the ABC transporters P-gp and ABCG2. Compounds were sourced from Levena Biopharma (San Diego, CA), Selleck Chem (Houston, TX), ChemieTek (Indianapolis, IN), or Microsource Discovery Systems (Gaylordsville, CT). Screening was performed as previously described. Briefly, cells were plated at a density of 500 cells/well in 1536 well plates with compounds added using a 1536-head pin tool (Kalypsys, San Diego CA). Cells were incubated with cytotoxic drugs and processed with CellTiter Glo reagent (Promega, Madison, WI) to determine viability after 48 hours. P-gp substrates were identified by comparing compound activity between paired sets of low-expressing (sensitive) and over-expressing (resistant) cell lines.
row,SMILES,Potency
1,COc1cccc2c1C(=O)c1c(O)c3c(c(O)c1C2=O)C[C@@](O)(C(=O)CO)CC3OC1CC(N2CCOC(OC)C2)C(O)C(C)O1 (stereo partly specified),1.7 nM (active)
2,CC[C@@]1(O)C(=O)OCc2c1cc1n(c2=O)Cc2cc3ccccc3nc2-1,13.3 nM (active)
3,COc1cc2cc(c1Cl)N(C)C(=O)C[C@H](OC(=O)[C@H](C)N(C)C(=O)CCS)[C@]1(C)OC1[C@H](C)C1C[C@@](O)(NC(=O)O1)[C@H](OC)/C=C/C=C(\C)C2 (stereo partly specified),298 nM (active)
4,COc1cc2cc(C(=O)N3C[C@@H](CCl)c4c3cc(O)c3ccccc43)[nH]c2c(OC)c1OC,1.2 nM (active)
5,CC[C@H](C)[C@@H]([C@@H](CC(=O)N1CCC[C@H]1[C@H](OC)[C@@H](C)C(=O)N[C@H](C)[C@@H](O)c1ccccc1)OC)N(C)C(=O)[C@@H](NC(=O)[C@H](C(C)C)N(C)C)C(C)C,66.6 nM (active)
6,COc1cc2cc(c1Cl)N(C)C(=O)C[C@H](OC(=O)C(C)C)[C@]1(C)O[C@H]1[C@H](C)[C@@H]1C[C@@](O)(NC(=O)O1)[C@H](OC)C=CC=C(C)C2,14.9 nM (active)
